# Source: PubChem
# A selection: hits, their analogues and other compounds. The true share with any hit is near 21%.
# Pf growth 96h: inhibits malaria parasite growth, 96 h; P. falciparum luciferase reporter growth, 96 h; Potency, µM (highest dose often 28.7 µM), for inactives: at the top dose activity change, negative = inhibition, most hits filed as inhibitors; hit rate 6.9% among 320,000; note: potency is the fitted concentration of half-maximal effect; % is set by controls: 0 for no effect and ±100 for the full control effect
#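 Two-generation exposure (96 h) targets delayed-death phenotype. Reporter parasites carrying integrated firefly luciferase, in red cells at 2% hematocrit and 0.05% parasitemia final, kept at 37 C, 5% CO2; luminescence loss indicates inhibition.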
# Shiga inhibitor: Shiga toxin inhibition; inhibition, % at 38.7 µM; AID 2315; hit rate 9.2% among 290,000; Vero cells, Shiga toxin protein synthesis inhibition reporter; in the data active = inhibition mostly above about 28%, no sharp cut-off; inactive = mostly below about 43%; note: 0% is about no effect
# Cycloheximide cs: counter-screen for Shiga toxin inhibitors: cycloheximide protein synthesis inhibition; cell reporter, cycloheximide protein synthesis inhibition counterscreen; hit rate 12% among 300,000; max response, %; in the data active = max response mostly above about 13%, no sharp cut-off; inactive = mostly below about 14%; note: read at 38.3 µM for the half of the compounds with a filed dose; 0% is about no effect
# Pf growth 48h: inhibits P. falciparum growth in the first generation, 48 h | P. falciparum luciferase growth in erythrocytes, 48 h | Potency, µM (doses to about 28.7 µM), for the others: at the highest dose activity change, negative = inhibition, hits mostly inhibitors | hit rate 5.9% among 310,000 | AID 504832; note: potency is the fitted concentration of half-maximal effect; % is set by controls: 0 for no effect and ±100 for the full control effect
#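 Luciferase-expressing parasites in RBCs, 2% Hct / 0.1% parasitemia final; RPMI 1640 + 0.5% Albumax; 37 C, 5% CO2, one generation; luminescence read-out, lower signal = inhibition.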
# * = called active by the depositor; ? = inconclusive; · = no result shown. Unless noted, calls come from the whole dose curve; as a rule, active = well fitted inhibition curve with a large enough effect; inconclusive = small, poorly fitted or top-dose-only effect, or another doubt; inactive = no such curve, though single readings can be large or run the other way.
SMILES,Pf growth 96h,Shiga inhibitor,Cycloheximide cs,Pf growth 48h
NS(=O)(=O)c1ccc(-n2nc(C(=O)O)cc2-c2ccc(Cl)cc2)cc1,-22.6%,-5.0,-3.5,-15.8%
Cc1noc(C)c1-c1csc(N2CCC(C(N)=O)CC2)n1,-3.3%,·,·,13.0%
O=C(Cn1c(=O)n(Cc2ccc(F)cc2)c(=O)c2sc3ccccc3c21)Nc1ccc(F)cc1F,·,4.5,-11.0,·
CC1CCC(NC(=O)CN2C(=O)C3CC=CCC3C2=O)CC1 (stereo not given),-6.6%,·,·,-16.8%
CCOc1ccc(NC(=O)Nc2ccc(NC(C)=O)cc2)cc1,37.5%,21.7,2.8,18.3%
CCCCOc1ccc(C(=O)NCCc2cccs2)cc1,?,123.1*,42.6*,403.0%
C/C=C/c1ccc(OCCn2nnc3ccccc32)c(OC)c1,-16.3%,25.5,35.2*,33.2%
C=CCn1c(O)c(C(CC)=NCCc2ccccc2)c(=O)[nH]c1=O,?,-17.9,-2.2,·
Cc1ccc(-c2nnn(CC(=O)NC3CC4CCC3C4)n2)cc1 (stereo not given),-18.3%,11.7,11.6*,21.3%
CCc1n[nH]c2c1/C(=N\O)CC(c1ccccc1)C2 (stereo not given),·,20.1,11.6,?
O=C1C=C(N(CCO)Cc2ccccc2)c2ccccc2C1=O,-0.1%,-12.8,-0.6,3.7µM*
COC(=O)c1ccc(NS(=O)(=O)N(C)C)cc1,-0.1%,-12.7,-1.8,-5.1%
O=C(NN=C1C2CC3CC1CC(Cl)(C3)C2)c1ccccn1,?,43.1,14.3*,223.2%
COc1ccnc(Oc2ccc(C)cc2C)c1C#N,41.6%,11.0,18.2*,-3.7%
CC(Sc1nnc(C2CC2)n1C1CC1)C(=O)c1ccc(Br)cc1 (stereo not given),?,·,·,-11.3%
CCOc1ccc(NC(=O)CN(C2CCCCC2)S(C)(=O)=O)cc1,-5.0%,-21.8,-0.5,·
CCc1c(C)nc(N2CCN(c3ccccc3F)CC2)[nH]c1=O,8.9%,-3.5,-1.4,5.7%
CN(C)S(=O)(=O)N1CCC(Oc2cccc(C(=O)N3CCCCCCC3)c2)CC1,-16.8%,16.5,6.5,?
COCCCNC(=S)N1CCC(C(=O)c2ccc(Cl)cc2)CC1,?,-12.5,-3.2,-1.8%
Cc1ccc(S(=O)(=O)N2CCN(C(=O)c3ccc(N4CCCCC4)c([N+](=O)[O-])c3)CC2)cc1,10.4µM*,-8.2,11.0,?
CCCCN1C(=O)C(=O)N(CC(=O)Nc2cc(S(=O)(=O)N(C)C)ccc2C)C1=O,16.1%,·,·,-22.6%
O=S(=O)(Nc1cc(O)cc2cccnc12)c1ccc(Cl)s1,·,-14.0,-10.8,·
CN1CCN(CC(=O)Nc2ccc(Cl)cc2Cl)CC1,9.28µM*,24.9,10.4,14.8%
c1ccc(-c2cn3c4c(sc3n2)CCCC4)cc1,-16.1%,-1.7,11.5*,-14.9%
CCN(CC)S(=O)(=O)c1cccc(-c2cn3cc(C)ccc3n2)c1,·,98.5*,65.8*,33.3%
SMILES,Pf growth 96h,Shiga inhibitor,Cycloheximide cs,Pf growth 48h
COc1cc(CNCCCN2CCOCC2)c(Br)cc1OCC(=O)Nc1ccccc1C,?,34.1,11.7,10.4µM*
O=C(Nc1ccc(CN2CCOCC2)cc1)c1ccc(-c2ccc(Br)cc2)o1,9.0%,-6.2,-0.8,1.85µM*
Cc1ccc(C(=O)n2c(-c3ccccc3)cnc2SCC(=O)Nc2ccc(C)cc2C)cc1,13.9%,48.5*,-2.0,32.3%
COc1ccc(C(C)(C)C)cc1NC(=O)CCCN1C(=O)NC(C)(C)C1=O,-24.1%,·,·,-13.6%
CC(=O)Nc1cccc(NC(=O)Nc2ccc(C)c(Cl)c2)c1,30.2%,47.6*,29.8*,30.4%
CN(c1nc2c(c(=O)n(C)c(=O)n2C)n1CC(=O)c1ccccc1)C1CCCCC1,10.4µM*,43.8,11.5,?
COc1ccccc1CNC(=O)c1ccc(CS(=O)(=O)c2ccc(C)cc2)o1,18.6%,-4.7,1.1,13.4%
CCN(CC)CCOC(=O)C(C)(c1ccccc1)c1ccccc1,10.7µM*,·,·,?
O=C(CN(C(=O)CCC(=O)Nc1nccs1)c1ccccc1F)NCc1ccc(F)cc1,?,-15.4,-3.4,-4.5%
[N-]=[N+]=NCCN1CCN(Cc2ccccc2)CCC1=O,34.1%,16.1,-3.6,53.9%
Cc1nn(-c2ccccc2)c(NC(=O)c2cccs2)c(-c2ccccc2)c1=O,7.0%,15.6,-3.6,11.9%
CN(C)c1ccc(C(c2ccc(N(C)C)cc2)c2ccc([N+](=O)[O-])cc2)cc1,11.7µM*,3.7,-3.5,-56.1%
O=C(CCS(=O)(=O)c1ccccc1)Nc1cccc(-c2nc3ccccc3s2)c1,-10.6%,78.9*,57.4*,42.0%
Cc1ccc(S(=O)(=O)NCCc2cccs2)cc1,-6.6%,-2.3,-2.8,?
COc1cccc(NC(=O)CSc2nnc3ccc(-c4ccncc4)nn23)c1,4.9%,·,·,8.1%
CCN1CCN(Cc2ccc(C)cc2C)CC1,?,35.9,-3.5,15.7%
C=CCN1C=C2C(=O)C(C)(OC(=O)CCC(=O)OC)C(=O)C=C2C=C1C1CC1 (stereo not given),2.62µM*,-4.7,0.2,7.38µM*
O=C(O)Cn1cc(/C=N/Nc2ccc([N+](=O)[O-])cn2)c2ccccc21,29.9%,34.7*,27.8*,17.9%
CCOc1ccc(NC(=S)N(CCc2c(C)[nH]c3ccc(C)cc23)Cc2cccnc2)cc1,3.7µM*,-2.7,-2.7,?
CC(=O)c1ccc(Nc2nc(-c3cccnc3)cs2)cc1,?,19.6,22.5*,68.7%
c1ccc(CSc2snnc2-c2ccccc2)cc1,0.0%,41.5*,44.2*,-1.4%
CCCc1cc(NC(=O)COC(=O)c2nccnc2N)n(-c2ccccc2)n1,17.8%,·,·,3.9%
CCOc1ccc(N(CC(=O)NCCSCc2ccccc2Cl)S(C)(=O)=O)cc1,?,-11.7,1.4,-6.3%
COc1ccccc1NC1SC(=O)N(c2ccccc2)C1=O (stereo not given),·,1.7,0.9,35.1%
O=C(CCC1CCCC1)NNC(=O)c1ccc(F)cc1,-3.0%,·,·,2.8%
SMILES,Pf growth 96h,Shiga inhibitor,Cycloheximide cs,Pf growth 48h
CCN(Cc1ccccc1)C(=O)Cn1cc(S(=O)(=O)NC)c(S(=O)(=O)NC)c1,7.0%,-9.4,-3.0,21.6%
COc1cc(Nc2ncnc(N)n2)cc(OC)c1,11.1%,-20.0,-2.3,15.9%
Nc1nc(Nc2ccccc2Br)nc(C(F)(F)F)n1,10.4µM*,24.3,11.7,46.7%
Cc1ccc(CSCc2nc3ccccc3[nH]2)cc1,?,66.2*,39.3*,9.6%
COc1ccc(-c2coc3cc(OC4OC(CO)C(O)C(O)C4O)ccc3c2=O)cc1 (stereo not given),11.7µM*,47.4*,37.1*,30.1%
C#CCNC(=O)C1=C[C@H](c2ccc3c(c2)OCO3)C[C@H](OCc2ccc(CO)cc2)O1,?,19.7,18.3*,?
CN1CCCN(C(=O)c2ccc(Br)s2)CC1,-5.2%,-9.4,-2.9,10.1%
NS(=O)(=O)Cc1noc2ccccc12,24.6%,-1.2,3.7,36.7%
